# In PubChem BioAssay (NCATS):
# Results filed as inconclusive are left out. Entries that show only a call come without a potency. Values without a mark were called inactive. Calls of active or inactive are those of the source. Calls come from the whole dose curve; as a rule, active = well fitted cell-killing curve with a large enough effect; inconclusive = small, poorly fitted or top-dose-only effect, or effect the other way; inactive = flat fitted curve, though single readings scatter.
# Key:
# Test in all cases: Primary qHTS to identify gynecologic anti-cancer compounds using libraries of approved drugs and bioactive compounds (AID 1345084); note: nearly all actives have a fitted effect of over 55% in size
# CAOV3 = conditions: Gynecologic cancer cell panel viability, ATPlite luminescence, 48 h; series mostly up to 57.5 µM
# In short: (§1)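 Five-point cytotoxicity, 48 h drug exposure at 37 C, 5% CO2, on cells seeded 16 h beforehand. ATP content read by ATPlite luminescence.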
# CASKI = conditions: Gynecologic cancer cell panel viability, ATPlite luminescence, 48 h; series mostly up to 57.5 µM
# In short: as §1
# Es-2 = conditions: Gynecologic cancer cell panel viability, ATPlite luminescence, 48 h; series mostly up to 57.5 µM
# In short: as §1
# HeLa = conditions: Gynecologic cancer cell panel viability, ATPlite luminescence, 48 h; series mostly up to 57.5 µM
# In short: as §1
# Hek293T = conditions: Gynecologic cancer cell panel viability, ATPlite luminescence, 48 h, control line for the selectivity index; series mostly up to 57.5 µM
# In short: as §1
# JEG-3 = conditions: Gynecologic cancer cell panel viability, ATPlite luminescence, 48 h; series mostly up to 57.5 µM
# In short: as §1
# OV90 = conditions: Gynecologic cancer cell panel viability, ATPlite luminescence, 48 h; series mostly up to 57.5 µM
# In short: as §1
# SKOV3 = conditions: Gynecologic cancer cell panel viability, ATPlite luminescence, 48 h; series mostly up to 57.5 µM
# In short: as §1
# Tov-21-G = conditions: Gynecologic cancer cell panel viability, ATPlite luminescence, 48 h; series mostly up to 57.5 µM
# In short: as §1
# PA-1 = conditions: Gynecologic cancer cell panel viability, ATPlite luminescence, 48 h; series mostly up to 57.5 µM
# In short: as §1
# Potency is the fitted concentration of half-maximal effect.
compound,measurement,setting,value
CN1C(=O)c2ccccc2NC(=O)[C@]12O[C@@H]2c1ccccc1,Potency,CAOV3,inactive
same,Potency,CASKI,inactive
same,Potency,Es-2,inactive
same,Potency,HeLa,inactive
same,Potency,Hek293T,inactive
same,Potency,JEG-3,inactive
same,Potency,OV90,inactive
same,Potency,SKOV3,inactive
same,Potency,Tov-21-G,inactive
COC1C(O)C(C)OC(OC2C(CO)O[C@@H](O[C@@H]3CC4CCC5C(CC[C@]6(C)[C@@H](C7=CC(=O)OC7)CC[C@]56O)[C@@]4(C)[C@H](O)C3)C(O)C2O)C1O (stereo partly specified),Potency,CAOV3,2820 nM (active)
same,Potency,CASKI,2510 nM (active)
same,Potency,Es-2,2820 nM (active)
same,Potency,HeLa,2820 nM (active)
same,Potency,Hek293T,2820 nM (active)
same,Potency,OV90,4470 nM (active)
same,Potency,PA-1,2820 nM (active)
same,Potency,SKOV3,2820 nM (active)
same,Potency,Tov-21-G,1000 nM (active)
CCN1CC2(COC)C3[C@@H](OC)C4C1C3(C1C[C@]3(O)[C@H](OC(=O)c5ccccc5)C1[C@]4(OC(C)=O)[C@@H](O)[C@@H]3OC)[C@H](OC)C[C@H]2O (stereo partly specified),Potency,CAOV3,inactive
same,Potency,CASKI,inactive
same,Potency,Es-2,inactive
same,Potency,HeLa,inactive
same,Potency,Hek293T,inactive
same,Potency,JEG-3,inactive
same,Potency,OV90,inactive
same,Potency,SKOV3,inactive
same,Potency,Tov-21-G,inactive
CC(C)[C@@H](CN1CC[C@@](C)(c2cccc(O)c2)[C@@H](C)C1)NC(=O)[C@H]1Cc2ccc(O)cc2CN1,Potency,CAOV3,inactive
same,Potency,CASKI,inactive
same,Potency,Es-2,inactive
same,Potency,HeLa,inactive
same,Potency,Hek293T,inactive
same,Potency,JEG-3,inactive
same,Potency,OV90,inactive
same,Potency,PA-1,inactive
same,Potency,Tov-21-G,inactive
CCCSP(=O)(OCC)SCCC,Potency,CAOV3,inactive
same,Potency,CASKI,inactive
same,Potency,Es-2,inactive
same,Potency,HeLa,inactive
same,Potency,Hek293T,inactive
same,Potency,OV90,inactive
same,Potency,PA-1,inactive
same,Potency,SKOV3,inactive
same,Potency,Tov-21-G,inactive
CC(N)Cc1c[nH]c2ccccc12 (stereo unspecified),Potency,CAOV3,inactive
same,Potency,CASKI,inactive
same,Potency,Es-2,inactive
same,Potency,HeLa,inactive
same,Potency,Hek293T,inactive
same,Potency,JEG-3,inactive
same,Potency,OV90,inactive
same,Potency,PA-1,inactive
same,Potency,Tov-21-G,inactive
Cc1c(Cl)cccc1S(=O)(=O)Nc1nc(CC(=O)N2CCN(C)CC2)cs1,Potency,CAOV3,inactive
same,Potency,CASKI,inactive
same,Potency,Es-2,inactive
same,Potency,HeLa,inactive
same,Potency,Hek293T,inactive
same,Potency,JEG-3,inactive
same,Potency,OV90,inactive
same,Potency,PA-1,inactive
same,Potency,Tov-21-G,inactive
CN1CCC[C@@H]1Cc1c[nH]c2ccc(Nc3ncccc3[N+](=O)[O-])cc12,Potency,CAOV3,inactive
same,Potency,CASKI,inactive
same,Potency,Es-2,inactive
same,Potency,HeLa,inactive
same,Potency,JEG-3,inactive
same,Potency,OV90,inactive
same,Potency,PA-1,inactive
same,Potency,SKOV3,inactive
same,Potency,Tov-21-G,inactive
C[CH2][Hg][S]c1ccccc1C(=O)O,Potency,Tov-21-G,35500 nM (active)
CC[C@H]1CN2CC[C@H]1C[C@@H]2[C@@H](O)c1ccnc2ccc(OC)cc12,Potency,CAOV3,inactive
same,Potency,CASKI,inactive
same,Potency,Es-2,inactive
same,Potency,HeLa,inactive
same,Potency,Hek293T,inactive
same,Potency,JEG-3,inactive
same,Potency,OV90,inactive
same,Potency,SKOV3,inactive
same,Potency,Tov-21-G,inactive
COc1ccccc1CN[C@H]1C2CCN(CC2)[C@H]1C(c1ccccc1)c1ccccc1,Potency,CAOV3,inactive
same,Potency,CASKI,inactive
same,Potency,Es-2,inactive
same,Potency,HeLa,inactive
same,Potency,Hek293T,inactive
same,Potency,JEG-3,inactive
same,Potency,PA-1,inactive
same,Potency,SKOV3,inactive
same,Potency,Tov-21-G,inactive
COC1=CC(=O)O[C@@H](/C=C/c2ccccc2)C1,Potency,CAOV3,inactive
same,Potency,CASKI,inactive
same,Potency,Es-2,inactive
same,Potency,HeLa,inactive
same,Potency,Hek293T,inactive
same,Potency,JEG-3,inactive
same,Potency,PA-1,inactive
same,Potency,SKOV3,inactive
same,Potency,Tov-21-G,inactive
COC1CC(O[C@H]2CC[C@]3(C=O)C4CC[C@]5(C)[C@@H](C6=CC(=O)OC6)CC[C@]5(O)[C@@H]4CC[C@]3(O)C2)OC(C)C1O[C@@H]1O[C@H](CO)[C@@H](O)[C@H](O)[C@H]1O (stereo partly specified),Potency,CAOV3,501 nM (active)
same,Potency,Es-2,355 nM (active)
same,Potency,HeLa,355 nM (active)
same,Potency,Hek293T,501 nM (active)
same,Potency,PA-1,316 nM (active)
same,Potency,SKOV3,447 nM (active)
same,Potency,Tov-21-G,141 nM (active)
CCC1NC(=O)C2C(Cl)C(Cl)CN2C(=O)C(C(C)O)NC(=O)CC(c2ccccc2)NC(=O)C(CO)NC1=O (stereo unspecified),Potency,CAOV3,inactive
same,Potency,CASKI,inactive
same,Potency,Es-2,inactive
same,Potency,HeLa,inactive
same,Potency,Hek293T,inactive
same,Potency,JEG-3,inactive
same,Potency,OV90,inactive
same,Potency,PA-1,inactive
same,Potency,Tov-21-G,inactive
CO[C@@H]1[C@H](O)[C@@H](O[C@@H]2C[C@H]3CC[C@@H]4C(CC[C@]5(C)[C@@H](C6=CC(=O)OC6)CC[C@]45O)[C@@]3(C)[C@H](O)C2)O[C@H](C)[C@@H]1O[C@@H]1O[C@H](CO)[C@@H](O)[C@H](O)[C@H]1O (stereo partly specified),Potency,CASKI,1260 nM (active)
same,Potency,Es-2,398 nM (active)
same,Potency,HeLa,562 nM (active)
same,Potency,Hek293T,398 nM (active)
same,Potency,OV90,2240 nM (active)
same,Potency,PA-1,398 nM (active)
same,Potency,SKOV3,562 nM (active)
same,Potency,Tov-21-G,199 nM (active)
Cn1ncnc1COc1nn2c(-c3c(F)cccc3F)nnc2cc1C1CCC1,Potency,CASKI,inactive
same,Potency,Es-2,inactive
same,Potency,HeLa,inactive
same,Potency,Hek293T,inactive
same,Potency,JEG-3,inactive
same,Potency,OV90,inactive
same,Potency,PA-1,inactive
same,Potency,SKOV3,inactive
same,Potency,Tov-21-G,inactive
C=CC(C)(O)CC/C=C(\C)C(=O)O[C@H]1[C@H](O)[C@@H](CO)O[C@@H](OC(=O)[C@]23CCC(C)(C)CC2C2=CCC4[C@@]5(C)CC[C@H](O[C@@H]6O[C@H](CO[C@@H]7OC[C@H](O)[C@H](O)[C@H]7O[C@@H]7OC[C@@H](O)[C@H](O)[C@H]7O)[C@@H](O)[C@H](O)[C@H]6O)C(C)(C)C5CC[C@@]4(C)[C@]2(C)CC3)[C@@H]1OC1OC(C)C(O[C@@H]2OC[C@@H](O)[C@H](O[C@@H]3OC[C@@H](O)[C@H](O)[C@H]3O)[C@H]2O)C(O)C1O (stereo partly specified),"activity change, negative = cytotoxicity",CASKI,-11.5% [at 6.55 µM]
same,"activity change, negative = cytotoxicity",Es-2,0.692% [at 6.55 µM]
same,"activity change, negative = cytotoxicity",HeLa,7.46% [at 6.55 µM]
same,"activity change, negative = cytotoxicity",Hek293T,2.18% [at 6.55 µM]
same,"activity change, negative = cytotoxicity",JEG-3,-17.2% [at 6.55 µM]
same,"activity change, negative = cytotoxicity",OV90,-3.63% [at 6.55 µM]
same,"activity change, negative = cytotoxicity",PA-1,3.75% [at 6.55 µM]
same,"activity change, negative = cytotoxicity",SKOV3,0% [at 6.55 µM]
same,"activity change, negative = cytotoxicity",Tov-21-G,5.83% [at 6.55 µM]
COC1CC(OC2CCC3(C)C(CCC4C3CCC3(C)C(C5=CC(=O)OC5)C(OC(C)=O)CC43O)C2)OC(C)C1OC1OC(CO)C(O)C(O)C1O (stereo unspecified),Potency,HeLa,2820 nM (active)
same,Potency,Hek293T,3160 nM (active)
same,Potency,Tov-21-G,1260 nM (active)
CC12CCC3C(CCC4(O)CC(O)CCC34C=O)C1(O)CCC2C1=CC(=O)OC1 (stereo unspecified),Potency,CAOV3,2000 nM (active)
same,Potency,CASKI,7080 nM (active)
same,Potency,Es-2,1120 nM (active)
same,Potency,HeLa,1780 nM (active)
same,Potency,Hek293T,1260 nM (active)
same,Potency,OV90,7080 nM (active)
same,Potency,PA-1,1120 nM (active)
same,Potency,SKOV3,1580 nM (active)
same,Potency,Tov-21-G,708 nM (active)
CC[C@H]1CN2CC[C@H]1C[C@H]2[C@H](O)c1ccnc2ccc(OC)cc12,Potency,CAOV3,inactive
same,Potency,CASKI,inactive
same,Potency,Es-2,inactive
same,Potency,HeLa,inactive
same,Potency,Hek293T,inactive
same,Potency,JEG-3,inactive
same,Potency,PA-1,inactive
same,Potency,SKOV3,inactive
same,Potency,Tov-21-G,inactive
CCN1C[C@]2(OC(=O)c3ccccc3NC(C)=O)CC[C@H](OC)[C@@]34[C@@H]2C[C@@H]([C@@H]13)[C@@]1(O)C[C@H](OC)[C@H]2C[C@@H]4[C@]1(O)[C@H]2OC,Potency,CASKI,inactive
same,Potency,Es-2,inactive
same,Potency,HeLa,inactive
same,Potency,Hek293T,inactive
same,Potency,JEG-3,inactive
same,Potency,OV90,inactive
same,Potency,PA-1,inactive
same,Potency,SKOV3,inactive
same,Potency,Tov-21-G,inactive
Cc1cc(C(=O)CN2CCCC2)c(C)n1-c1ccc(F)cc1,Potency,CAOV3,inactive
same,Potency,CASKI,inactive
same,Potency,Es-2,inactive
same,Potency,HeLa,inactive
same,Potency,Hek293T,inactive
same,Potency,JEG-3,inactive
same,Potency,OV90,inactive
same,Potency,PA-1,inactive
same,Potency,Tov-21-G,inactive
